Source: PubChem BioAssay
Compounds with a hit are over-represented: about 19% of the library has one in this group of screens.
DT40 TDP1 no CPT – qHTS for Inhibitors of human tyrosyl-DNA phosphodiesterase 1 (TDP1): qHTS in cells in absence of CPT. 15% of 420,000 active. Potency, µM (series often up to 46.2 µM), inactives show top-dose activity change, negative = growth inhibition, actives largely listed as inhibitors. DT40 Tdp1-/- hTDP1 cells, no CPT, ATP luminescence, 48 h. AID 686978, 2013; note: potency is the fitted concentration of half-maximal effect; nearly all actives have a fitted effect of over 55% in size
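Readout: luminescence from CellTiter-Glo after 30 min in the dark at RT. Cells: DT40 Tdp1-/- with stable hTDP1, 400/well. Exposure: compounds alone, ≥48 hr, 37 °C.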
IL1B secr inh – inflammasome signaling inhibition, IL-1 beta readout | THP-1 LPS/ATP IL-1B secretion, AlphaLISA, 16 h; stronger effect = lower value | activity change, % at 57.5 µM | 4.7% of 360,000 active; in the data active = activity change below about -50%; inconclusive = mostly about -30% to -49%
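Secreted IL-1B measured by AlphaLISA bead assay after 16 h compound exposure of THP-1 cells; compounds (final up to 57.5 uM) added 1 h before LPS (250 ng/mL) and ATP (1.25 mM) stimulation; lower signal means less secretion.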
HT1080NT lethal – kills 2HG-producing HT-1080-NT fibrosarcoma cells | HT-1080-NT fibrosarcoma viability, CellTiter-Glo ATP luminescence, 48 h | Potency, µM (series often up to 46.1 µM), for the others: at the top dose activity, negative = less viability, most hits filed as cytotoxic | 1.6% of 360,000 active;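 note: NT is the 2HG producing partner of a matched IDH1 knockdown line; potency is the fitted concentration of half-maximal effect; 0% = DMSO-treated cells and -100% = media-only wells without cells; nearly all actives have a fitted effect of over 55% in size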
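HT-1080-NT fibrosarcoma cells (2HG-overproducing), 750 cells/well in RPMI with 5% FBS, dosed after 2 h and incubated 48 h at 37C. CellTiter-Glo luminescence normalized to DMSO and no-cell wells; concentration-response curves fitted and classed.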
TDP1 cell CPT – DT40-hTDP1 cell growth loss with CPT; AID 686979; Potency, µM (titrated, usually from 46.2 µM), without a hit: at the highest dose activity change, negative = growth inhibition, hits mostly inhibitors; chicken DT40 Tdp1-/-;hTDP1 cells + 20 nM CPT, ATP luminescence, 48 h; 12% of 420,000 active; note: potency is the fitted concentration of half-maximal effect; nearly all actives have a fitted effect of over 55% in size
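Chicken DT40 Tdp1-/- cells stably complemented with human TDP1 were seeded at 400 cells/well in medium containing 20 nM camptothecin, exposed to pin-transferred compounds, and grown at 37 °C for at least 48 hr. Viability was read as ATP luminescence.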
HT1080 IDH1KD tx – HT-1080 IDH1 knockdown cell toxicity (counter line) | HT-1080 IDH1 knockdown viability, ATP luminescence, 48 h | Potency, µM (top dose mostly 46.1 µM), for inactives: at the top dose activity, negative = toxicity, hits mostly cytotoxic | 2% of 360,000 active | AID 686971;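 note: potency is the fitted concentration of half-maximal effect; 0% = DMSO wells and -100% = cell-free medium wells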
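Assay cells: HT-1080 with IDH1 knockdown, 750 per well, RPMI/5% FBS. Exposure: 48 h at 37 °C following 2 h pre-incubation. Read: CellTiter-Glo luminescence; fitted concentration-response, curve class assigned.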
Numbers without * were called inactive; ? = inconclusive; . = no result given. Unless noted, calls come from the whole dose curve; as a rule, active = well fitted curve in the direction sought with a large enough effect; inconclusive = small, poorly fitted or top-dose-only effect, or another doubt; inactive = no such curve, though single readings can be large; an effect the other way counts as inactive or inconclusive. Unless noted, % is set by controls: 0 for no effect and ±100 for the full control effect.

SMILES	DT40 TDP1 no CPT	IL1B secr inh	HT1080NT lethal	TDP1 cell CPT	HT1080 IDH1KD tx
CCCc1cc(=O)oc2cc(OCC(=O)NCCc3ccc(S(N)(=O)=O)cc3)ccc12	-26.2%	6.3	-3.0%	-22.9%	-4.6%
COc1ccc(Cc2noc(CN3CCC(c4ccncc4)CC3)n2)cc1OC	23.1µM*	42.7	-27.0%	20.6µM*	?
C(=C\c1ccc2ccccc2n1)/c1cccnc1	15.8µM*	.	.	22.4µM*	.
COc1ccc(C=C2CCC3C(=O)CCCC3(C)C2=O)cc1 (stereo unspecified)	?	-18.2	-7.8%	-1.0%	-10.8%
COC(=O)c1c(NC(=O)COC(=O)c2ccc(C)s2)sc2c1CCCCC2	?	6.5	6.4%	-14.6%	0.7%
COc1ccc(-c2nc3n(n2)C(c2ccc(O)cc2)C(C(=O)Nc2cccnc2)=C(C)N3)cc1OC (stereo unspecified)	0.4%	.	.	4.7%	.
COc1ccc(-c2cc(C(=O)O)c3ccccc3n2)c(OC)c1	-12.4%	19.8	-4.0%	-10.1%	-9.5%
O=C(O)CN1CCCC1=Nc1ccccc1	3.5%	27.8	-2.4%	-27.2%	0.1%
O=C(Nc1nc2ccc(Oc3ccccc3)cc2s1)c1cc([N+](=O)[O-])ccc1N1CCOCC1	13µM*	-17.8	2.1%	?	0.4%
Cc1ccc(NC(=O)c2cccc(N3C(=O)C4C5C=CC(C5)C4C3=O)c2)cc1C (stereo unspecified)	20.6µM*	-22.8	4.3%	23.1µM*	-0.7%
O=C(COC(=O)c1cccc(S(=O)(=O)N2CCc3ccccc32)c1)Nc1ccc(Cl)cn1	5.8%	11.3	-0.6%	-1.6%	6.3%
CNC(=O)CSc1nnc(-c2ccccn2)n1Cc1ccco1	17.6%	4.4	2.4%	-3.7%	1.0%
Oc1c(C(c2ccccc2Cl)N2CCC(O)CC2)sc2nc(-c3ccco3)nn12 (stereo unspecified)	?	.	.	1.9%	.
COc1cccc(/C=C/c2ccnc3ccccc23)c1OC	11.2µM*	.	.	?	.
CN(C)c1ccc(N=Nc2ccc(S(=O)(=O)O)cc2)cc1	1.1%	.	.	-6.1%	.
O=S(=O)(c1ccc(F)cc1)N1CCC(c2nc3ccccc3[nH]2)CC1	?	-13.6	-25.4%	-26.1%	-0.9%
CCN(C(=O)c1cn(C)c(=O)c2ccccc12)c1cccc(C)c1	?	.	.	-29.6%	.
Cc1c(Cl)cccc1NC(=O)CCN1C(=O)NC(C)(C)C1=O	-7.1%	-0.3	-0.4%	4.0%	-7.9%
COCCCCC(=NOCCN)c1ccc(C(F)(F)F)cc1	23.7µM*	.	.	13.3µM*	.
O=C(OCC(=O)N1CCN(S(=O)(=O)c2ccc(Cl)cc2)CC1)c1ccc([N+](=O)[O-])o1	?	?	5.5%	18.4µM*	9.1%
COc1ccc(-c2nn(C)c3sc(C(=O)Nc4cccc(F)c4)cc23)cc1OC	10.3µM*	.	.	14.6µM*	.
CN(C(=O)COC(=O)CCc1c[nH]c2ccccc12)C(c1ccccc1)c1ccccc1	?	-5.8	-2.4%	?	-5.7%
O=c1[nH]c(C2CCN(S(=O)(=O)c3ccccc3F)CC2)nc2c1nnn2Cc1ccc(F)cc1	-23.6%	-22.0	-11.2%	-8.7%	-16.5%
Cc1nnc(SCC(=O)NC2(C#N)CCCCC2)n1N	-0.3%	-17.0	-2.8%	-4.1%	0.1%
c1cc(-c2ccoc2)n2ccnc2c1	?	0.0	?	-29.5%	3.7%
SMILES	DT40 TDP1 no CPT	IL1B secr inh	HT1080NT lethal	TDP1 cell CPT	HT1080 IDH1KD tx
Cc1ccc(-c2nc(-c3cc4cc(Cl)ccc4oc3=O)sc2C)cc1	?	.	.	-11.2%	.
CC1Cc2cc(S(=O)(=O)CCC(=O)Nc3ccc(OC(F)(F)F)cc3)ccc2N1C(=O)C1CC1 (stereo unspecified)	5.8µM*	.	.	7.31µM*	.
COc1ccc(C(=O)c2ccccc2Cl)cc1OC	-15.9%	-15.0	-7.5%	7.2%	3.5%
Cc1c(C(=O)NC2CC(=O)N(c3ccc4c(c3)OCCO4)C2)cccc1[N+](=O)[O-] (stereo unspecified)	-15.1%	6.7	8.5%	7.2%	9.9%
COc1ccc(C(=O)COC(=O)CCN=C2NS(=O)(=O)c3ccccc32)c(OC)c1	-3.8%	2.9	4.3%	-6.8%	4.2%
COC(=O)c1ccc2nc(-c3cccc(Cl)c3)c(Cc3ccccc3OC)n2c1	23.1µM*	20.4	-25.9%	16.4µM*	-28.6%
COc1ccc(NS(=O)(=O)c2cccc(C(=O)N3CCN(Cc4ccc5c(c4)OCO5)CC3)c2)cc1	?	-24.8	-1.4%	25.9µM*	0.0%
COc1ccccc1Oc1c(C)oc2c(CN(C)C)c(O)ccc2c1=O	-0.1%	-1.0	-0.9%	-1.8%	-1.2%
CCOc1ccccc1C(=O)NCCN1CCC(n2c(=O)[nH]c3ccccc32)CC1	29.1µM*	-24.7	-13.0%	23.1µM*	-22.2%
CCC(CC)Nc1ccc(C(CC(N)=O)NC(=O)c2ccccc2)cc1[N+](=O)[O-] (stereo unspecified)	14.6µM*	-1.9	14.3%	16.4µM*	11.4%
CC1CCCCN1C(=O)c1ccc2c(c1)N(Cc1ccc(F)cc1)C(=O)c1ccccc1S2(=O)=O (stereo unspecified)	18.4µM*	.	.	?	.
C(#Cc1ccccc1)CN1CCOCC1	1.1%	25.4	5.9%	7.9%	0.4%
COc1cccc(-c2cnc3c(NC=O)cc(-c4cccc(C(=O)N(C)C)c4)cn23)c1	?	147.7	-20.9%	?	?
Cc1ccc(S(=O)(=O)N2CCN(c3nc(-c4ccccc4)nc4ccccc34)CC2)cc1	-16.2%	.	.	6.8%	.
C/C(Cl)=C\Cn1c(O)c(N=NC(N)=S)c2ccccc21	3.66µM*	-4.5	-29.6%	4.11µM*	-24.3%
CCCCn1c(=O)c2oc3ccccc3c2n(CC(=O)Nc2cc(C)ccc2C)c1=O	11.6µM*	.	.	11.6µM*	.
Cc1cccc(NC(=O)Nc2nnc([C@H]3C[C@H](O)[C@@H](CO)O3)s2)c1	-9.4%	-5.1	3.6%	?	15.4%
COc1ccc(NC(=O)Cn2c(=O)oc3cc(S(=O)(=O)N4CCC(C)CC4)ccc32)c(OC)c1	8.2µM*	.	.	20.6µM*	.
Cc1ccc(NC(=O)N2CCC(CN3CCCCC3)CC2)c(Cl)c1	-24.3%	.	.	-0.7%	.
O=S(=O)(c1ccc(Cl)cc1)N1CCN(c2nc(C(F)(F)F)nc3ccccc23)CC1	?	6.9	9.6%	?	10.2%
O=C(CNS(=O)(=O)/C=C/c1ccccc1)OC1CCOC1=O (stereo unspecified)	-6.5%	1.2	12.4%	-18.9%	0.3%
CCCN(CCC)C(=O)c1cc(-c2ccc3c(c2)OCO3)nc2ccccc12	14.6µM*	-14.2	-13.2%	14.6µM*	-28.9%
COc1ccc(C(=O)Nc2ccc3c(c2)N(C2CCCC2)C(=O)c2ccccc2S3)cc1OC	5.17µM*	.	.	10.3µM*	.
CC1(C)CC(=O)C(=Cc2cn(-c3ccccc3)nc2-c2ccccc2)C(=O)C1	23.1µM*	0.0	2.3%	23.1µM*	15.1%
